Test [1] concerns the target human Protein Tyrosine Phosphatase Non-receptor Type 6 (PTPN6), PTPN6 (gene 5777) (UniProt P29350). Put plainly: NVS_ENZ_hPTPN6: NovaScreen (NVS) Enzymatic Assay for human Protein Tyrosine Phosphatase Non-receptor Type 6 (PTPN6) (AID 2283210). The method in brief: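 Recombinant human PTPN6 from SF9 cells, enzyme activity followed by fluorescence after mobility-shift separation of substrate and product at 1.33 h. Chemicals first tested at a single 25 uM in duplicate, then confirmed across concentration series; loss of signal relative to DMSO.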

Test [2] concerns the target cAMP-dependent protein kinase catalytic subunit alpha (Homo sapiens) (UniProt P17612). In words: NVS_ENZ_hPKA: NovaScreen (NVS) Enzymatic Assay for human Protein Kinase A (PKA) (AID 2283192). The method in brief:
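Cell-free kinase activity read by fluorescence after mobility-shift separation of substrate and product, 1 h post-dosing. Single-concentration duplicate screen (25 uM) preceded singleton concentration series (top 50 uM); loss of signal versus DMSO.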

Test [3] deals with human Rho Associated Coiled-coil Containing Protein Kinase 1 (ROCK1), ROCK1 (gene 6093) (UniProt Q13464). In words: NVS_ENZ_hROCK1: NovaScreen (NVS) Enzymatic Assay for human Rho Associated Coiled-coil Containing Protein Kinase 1 (ROCK1) (AID 2283214). The method in brief: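 Compounds first run in duplicate at 25 uM against recombinant human ROCK1, then followed in concentration series. Kinase activity was read 1 h post-dosing by fluorescence with mobility-shift separation, as signal loss relative to DMSO.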

Test [4] addresses Tyrosine-protein phosphatase non-receptor type 11 (Homo sapiens) (UniProt Q06124). Put plainly: NVS_ENZ_hPTPN11: NovaScreen (NVS) Enzymatic Assay for human Protein Tyrosine Phosphatase Non-receptor Type 11 (PTPN11) (AID 2283202). The method in brief: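 Compounds first tested in duplicate at 25 uM; those reaching ~30% inhibition rerun in singleton concentration-response, top 50 uM. Phosphatase activity measured after 0.5 h by fluorescence with mobility-shift separation, relative to DMSO.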

Test [5] addresses Tyrosine-protein phosphatase non-receptor type 12 (Homo sapiens) (UniProt Q05209). Put plainly: NVS_ENZ_hPTPN12: NovaScreen (NVS) Enzymatic Assay for human Protein Tyrosine Phosphatase Non-receptor Type 12 (PTPN12) (AID 2283204). The method in brief:
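Single-concentration duplicates (25 uM) preceded singleton concentration-response up to 50 uM for chemicals passing threshold. Cell-free recombinant PTPN12 activity was read 1.33 h after dosing via fluorescence after mobility-shift separation; loss of signal versus DMSO.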

Test [6] deals with human Protein Tyrosine Phosphatase Non-receptor Type 4 (PTPN4), PTPN4 (gene 5775) (UniProt P29074). Put plainly: NVS_ENZ_hPTPN4: NovaScreen (NVS) Enzymatic Assay for human Protein Tyrosine Phosphatase Non-receptor Type 4 (PTPN4) (AID 2283208). The method in brief: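 Screened in duplicate at 25 uM, with hits then titrated to a top concentration of 50 uM. Recombinant Sf9-derived PTPN4 turnover was read by fluorescence with electrophoretic separation, 1.33 h after compound addition. DMSO served as baseline.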

Test [7] deals with Tyrosine-protein phosphatase non-receptor type 14 (Homo sapiens) (UniProt Q15678). In words: NVS_ENZ_hPTPN14: NovaScreen (NVS) Enzymatic Assay for human Protein Tyrosine Phosphatase Non-receptor Type 14 (PTPN14) (AID 2283206). The method in brief: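 Fluorescent substrate turnover by recombinant human PTPN14 was measured 0.5 h after compound addition, with substrate and product separated by mobility shift. Single-point screening at 25 uM, then concentration-response up to 50 uM for chemicals meeting threshold (e.g., 30% inhibition).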

The target in test [8] is human Protein Phosphatase, Mg2+/Mn2+ Dependent 1A (PPM1A), PPM1A (gene 5494) (UniProt P35813). In words: NVS_ENZ_hPPM1A: NovaScreen (NVS) Enzymatic Assay for human Protein Phosphatase, Mg2+/Mn2+ Dependent 1A (PPM1A) (AID 2283198). The method in brief: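 Primary screen in duplicate at 25 uM, with actives then titrated to a maximum of 50 uM. Recombinant PPM1A dephosphorylation of fluorescent substrate measured at 1 h, with substrate and product separated by mobility shift; inhibition fitted against DMSO.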

In test [9] the target is Serine/threonine-protein phosphatase PP1-alpha catalytic subunit (Homo sapiens) (UniProt P62136). Put plainly: NVS_ENZ_hPPP1CA: NovaScreen (NVS) Enzymatic Assay for human Protein Phosphatase 1 Aatalytic subunit Alpha (PPP1CA) (AID 2283200). The method in brief:
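Chemicals were first screened in duplicate at 25 uM, and those passing threshold (e.g. 30% inhibition) were run as concentration series to 50 uM. Cell-free recombinant protein, 1.33 h read, fluorescent substrate/product mobility-shift detection, normalised to DMSO.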

Test [10] deals with human Phosphodiesterase 4A1 (PDE4A1), PDE4A (gene 5141) (UniProt P27815). In words: NVS_ENZ_hPDE4A1: NovaScreen (NVS) Enzymatic Assay for human Phosphodiesterase 4A1 (PDE4A1) (AID 2283191). The method in brief: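 Fluorescent substrate turnover by recombinant PDE4A1 read after 1 h by mobility-shift separation. Primary duplicate screen at 25 uM; hits retested in concentration series with a 50 uM maximum, relative to DMSO.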

In test [11] the target is human Protein Tyrosine Phosphatase Receptor Type F (PTPRF), PTPRF (gene 5792) (UniProt P10586). Put plainly: NVS_ENZ_hPTPRF: NovaScreen (NVS) Enzymatic Assay for human Protein Tyrosine Phosphatase Receptor Type F (PTPRF) (AID 2283213). The method in brief:
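Cell-free fluorescence enzyme assay with recombinant protein and substrate; product separated by electrophoretic mobility shift. Read 1 h after dosing, single 25 uM duplicate screen, then concentration-response up to 50 uM; loss of signal vs DMSO.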

Test [12] has as its target human Protein Tyrosine Phosphatase Non-receptor Type 9 (PTPN9), PTPN9 (gene 5780) (UniProt P43378). In words: NVS_ENZ_hPTPN9: NovaScreen (NVS) Enzymatic Assay for human Protein Tyrosine Phosphatase Non-receptor Type 9 (PTPN9) (AID 2283209). The method in brief: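 Sf9-expressed enzyme in a cell-free assay, fluorescence read 1.33 h after dosing with mobility-shift separation of substrate and product. Tested at 25 uM in duplicate, then up to 50 uM; signal loss versus DMSO.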

The target in test [13] is human Protein Tyrosine Phosphatase Non-receptor Type 1 (PTPN1), PTPN1 (gene 5770) (UniProt P18031). In words: NVS_ENZ_hPTPN1: NovaScreen (NVS) Enzymatic Assay for human Protein Tyrosine Phosphatase Non-receptor Type 1 (PTPN1) (AID 2283201). The method in brief:
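Chemicals were first tested in duplicate at 25 uM, and those passing threshold went on to singleton concentration series topping at 50 uM. Recombinant enzyme, specific substrate, product separated by mobility shift, fluorescence read at 1.33 h; activity loss relative to DMSO.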

Test [14] addresses Tyrosine-protein phosphatase non-receptor type 13 (Homo sapiens) (UniProt Q12923). Put plainly: NVS_ENZ_hPTPN13: NovaScreen (NVS) Enzymatic Assay for human Protein Tyrosine Phosphatase Non-receptor Type 13 (PTPN13) (AID 2283205). The method in brief:
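Screened first at a single 25 uM in duplicate; compounds passing the threshold (e.g. 30% inhibition) were rerun in concentration series, top 50 uM. Recombinant enzyme, fluorescent substrate, mobility-shift separation, 0.5 h read. Data fitted as inhibition relative to DMSO.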

For test [15], the target named is human Protein Tyrosine Phosphatase Receptor Type B (PTPRB), PTPRB (gene 5787) (UniProt P23467). In words: NVS_ENZ_hPTPRB: NovaScreen (NVS) Enzymatic Assay for human Protein Tyrosine Phosphatase Receptor Type B (PTPRB) (AID 2283211). The method in brief: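 Recombinant human PTPRB with a fluorescent substrate, product separated by electrophoretic mobility shift; read 1 h after dosing. Primary screen in duplicate at 25 uM; actives then retested in concentration series; loss of signal versus DMSO.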

For test [16], the target named is human Protein Tyrosine Phosphatase Receptor Type M (PTPRM), PTPRM (gene 5797) (UniProt P28827). Put plainly: NVS_ENZ_hPTPRM: NovaScreen (NVS) Enzymatic Assay for human Protein Tyrosine Phosphatase Receptor Type M (PTPRM) (AID 2283215). The method in brief: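 Read-out is fluorescence after electrophoretic separation of substrate and product, taken 1.33 h post-dosing with recombinant enzyme. Compounds screened at 25 uM in duplicate, then concentration series for actives; activity as signal loss relative to DMSO.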

The target in test [17] is human Phosphodiesterase 5 (PDE5), PDE5A (gene 8654) (UniProt O76074). In words: NVS_ENZ_hPDE5: NovaScreen (NVS) Enzymatic Assay for human Phosphodiesterase 5 (PDE5) (AID 2283194). The method in brief: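 Screening began in duplicate at 25 uM, with actives taken into concentration-response. Enzyme activity of recombinant PDE5 toward its substrate was measured at 1 h by fluorescence mobility-shift detection, relative to DMSO controls.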

The target in test [18] is human Phosphodiesterase 10 (PDE10), PDE10A (gene 10846) (UniProt Q9Y233). In words: NVS_ENZ_hPDE10: NovaScreen (NVS) Enzymatic Assay for human Phosphodiesterase 10 (PDE10) (AID 2283195). The method in brief: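 Fluorescence readout after mobility-shift separation of substrate and product, 1 h reaction with recombinant human enzyme. Single-concentration duplicates at 25 uM, then concentration-response up to 50 uM for chemicals reaching threshold; DMSO baseline.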

Inconclusive results are not listed. Active and inactive are the calls of the source. How the source made its calls: active means hit-call score of the fitted dose curve at least 0.9, where 1 is the maximum; inconclusive means response in the unintended direction; inactive means score below 0.9.

As a reminder, the AC50 is the concentration giving half of the maximal activity seen.

Chain of human Protein Tyrosine Phosphatase Non-receptor Type 4 (PTPN4), PTPN4 (gene 5775) (P29074 whole entry, looked up): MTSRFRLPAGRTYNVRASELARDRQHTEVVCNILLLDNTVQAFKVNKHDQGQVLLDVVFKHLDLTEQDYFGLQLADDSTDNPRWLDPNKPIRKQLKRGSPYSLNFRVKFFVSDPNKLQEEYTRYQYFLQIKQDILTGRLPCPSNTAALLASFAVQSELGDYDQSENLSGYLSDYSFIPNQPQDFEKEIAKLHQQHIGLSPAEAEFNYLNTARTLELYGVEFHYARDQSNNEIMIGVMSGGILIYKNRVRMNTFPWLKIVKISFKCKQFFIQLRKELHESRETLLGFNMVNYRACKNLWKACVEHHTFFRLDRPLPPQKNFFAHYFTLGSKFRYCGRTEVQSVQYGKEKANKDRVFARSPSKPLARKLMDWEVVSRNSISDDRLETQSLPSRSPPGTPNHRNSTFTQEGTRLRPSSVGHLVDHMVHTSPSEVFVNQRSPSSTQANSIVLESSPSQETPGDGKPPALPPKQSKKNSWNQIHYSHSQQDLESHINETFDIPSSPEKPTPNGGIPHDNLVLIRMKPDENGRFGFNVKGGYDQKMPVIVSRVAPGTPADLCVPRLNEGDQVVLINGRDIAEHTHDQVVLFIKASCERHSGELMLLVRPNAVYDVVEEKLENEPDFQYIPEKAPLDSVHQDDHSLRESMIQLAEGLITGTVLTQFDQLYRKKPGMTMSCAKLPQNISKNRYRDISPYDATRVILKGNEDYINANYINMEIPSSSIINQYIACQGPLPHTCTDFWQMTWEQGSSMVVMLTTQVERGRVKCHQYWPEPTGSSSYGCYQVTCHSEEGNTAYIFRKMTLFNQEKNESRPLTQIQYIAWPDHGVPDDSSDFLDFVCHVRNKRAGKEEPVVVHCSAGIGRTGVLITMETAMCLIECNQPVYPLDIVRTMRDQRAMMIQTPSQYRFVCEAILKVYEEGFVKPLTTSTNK
Chain of human Protein Phosphatase, Mg2+/Mn2+ Dependent 1A (PPM1A), PPM1A (gene 5494) (P35813 whole entry, looked up): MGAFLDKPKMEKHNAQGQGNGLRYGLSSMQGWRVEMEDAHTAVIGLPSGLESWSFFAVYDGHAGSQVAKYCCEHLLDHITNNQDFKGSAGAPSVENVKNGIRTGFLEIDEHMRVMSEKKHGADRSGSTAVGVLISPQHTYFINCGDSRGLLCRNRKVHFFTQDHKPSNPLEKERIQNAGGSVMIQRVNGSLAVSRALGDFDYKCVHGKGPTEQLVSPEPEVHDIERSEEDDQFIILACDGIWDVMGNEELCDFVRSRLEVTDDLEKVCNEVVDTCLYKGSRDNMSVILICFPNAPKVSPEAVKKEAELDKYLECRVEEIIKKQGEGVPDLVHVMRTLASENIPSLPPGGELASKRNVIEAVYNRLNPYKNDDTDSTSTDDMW
Chain of human Phosphodiesterase 4A1 (PDE4A1), PDE4A (gene 5141) (P27815 whole entry, looked up): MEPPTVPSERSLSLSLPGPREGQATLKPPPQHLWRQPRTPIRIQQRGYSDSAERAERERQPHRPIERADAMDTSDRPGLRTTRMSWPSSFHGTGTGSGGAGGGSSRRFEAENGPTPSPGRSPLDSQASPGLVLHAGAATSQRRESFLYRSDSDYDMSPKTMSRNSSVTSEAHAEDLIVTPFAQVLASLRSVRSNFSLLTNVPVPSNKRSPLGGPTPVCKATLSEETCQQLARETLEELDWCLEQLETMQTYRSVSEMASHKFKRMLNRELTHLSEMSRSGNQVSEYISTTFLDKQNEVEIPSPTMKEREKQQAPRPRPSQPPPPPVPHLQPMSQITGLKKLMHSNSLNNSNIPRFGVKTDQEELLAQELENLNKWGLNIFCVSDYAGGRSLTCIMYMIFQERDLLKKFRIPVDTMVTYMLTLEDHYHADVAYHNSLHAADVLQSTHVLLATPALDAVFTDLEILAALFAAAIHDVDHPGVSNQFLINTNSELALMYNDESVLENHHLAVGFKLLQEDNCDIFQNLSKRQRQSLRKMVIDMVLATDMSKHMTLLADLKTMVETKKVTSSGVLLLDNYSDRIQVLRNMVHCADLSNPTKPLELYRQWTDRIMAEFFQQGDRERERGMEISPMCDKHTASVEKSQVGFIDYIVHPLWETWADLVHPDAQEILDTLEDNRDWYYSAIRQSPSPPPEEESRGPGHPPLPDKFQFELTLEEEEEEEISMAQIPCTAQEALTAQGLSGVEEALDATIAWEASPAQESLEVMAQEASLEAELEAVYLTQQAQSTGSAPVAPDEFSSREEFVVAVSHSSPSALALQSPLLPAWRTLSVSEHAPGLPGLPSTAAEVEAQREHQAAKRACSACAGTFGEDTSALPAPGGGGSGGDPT
Chain of Tyrosine-protein phosphatase non-receptor type 12 (Homo sapiens) (Q05209 whole entry, looked up): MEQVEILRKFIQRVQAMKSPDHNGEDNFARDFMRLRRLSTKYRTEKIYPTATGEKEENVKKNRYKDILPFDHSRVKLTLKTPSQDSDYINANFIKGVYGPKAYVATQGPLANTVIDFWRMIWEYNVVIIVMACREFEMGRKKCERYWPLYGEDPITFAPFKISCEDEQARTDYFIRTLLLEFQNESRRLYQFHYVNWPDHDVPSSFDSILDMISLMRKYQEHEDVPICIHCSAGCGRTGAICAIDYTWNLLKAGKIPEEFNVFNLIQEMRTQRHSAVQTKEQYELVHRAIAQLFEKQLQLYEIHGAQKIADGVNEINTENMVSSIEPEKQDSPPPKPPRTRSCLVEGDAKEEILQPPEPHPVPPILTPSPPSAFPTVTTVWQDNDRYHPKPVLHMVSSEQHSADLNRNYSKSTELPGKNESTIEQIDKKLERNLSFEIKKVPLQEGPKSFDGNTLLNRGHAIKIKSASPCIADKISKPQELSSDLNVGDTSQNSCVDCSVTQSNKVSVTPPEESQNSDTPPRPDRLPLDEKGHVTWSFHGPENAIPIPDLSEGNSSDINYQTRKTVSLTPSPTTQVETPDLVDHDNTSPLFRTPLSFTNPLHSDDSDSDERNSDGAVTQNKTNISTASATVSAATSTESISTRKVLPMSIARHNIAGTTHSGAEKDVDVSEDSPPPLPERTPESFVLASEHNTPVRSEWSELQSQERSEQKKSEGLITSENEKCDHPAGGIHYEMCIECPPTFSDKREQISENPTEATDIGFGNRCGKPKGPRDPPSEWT
Chain of Tyrosine-protein phosphatase non-receptor type 11 (Homo sapiens) (Q06124 whole entry, looked up): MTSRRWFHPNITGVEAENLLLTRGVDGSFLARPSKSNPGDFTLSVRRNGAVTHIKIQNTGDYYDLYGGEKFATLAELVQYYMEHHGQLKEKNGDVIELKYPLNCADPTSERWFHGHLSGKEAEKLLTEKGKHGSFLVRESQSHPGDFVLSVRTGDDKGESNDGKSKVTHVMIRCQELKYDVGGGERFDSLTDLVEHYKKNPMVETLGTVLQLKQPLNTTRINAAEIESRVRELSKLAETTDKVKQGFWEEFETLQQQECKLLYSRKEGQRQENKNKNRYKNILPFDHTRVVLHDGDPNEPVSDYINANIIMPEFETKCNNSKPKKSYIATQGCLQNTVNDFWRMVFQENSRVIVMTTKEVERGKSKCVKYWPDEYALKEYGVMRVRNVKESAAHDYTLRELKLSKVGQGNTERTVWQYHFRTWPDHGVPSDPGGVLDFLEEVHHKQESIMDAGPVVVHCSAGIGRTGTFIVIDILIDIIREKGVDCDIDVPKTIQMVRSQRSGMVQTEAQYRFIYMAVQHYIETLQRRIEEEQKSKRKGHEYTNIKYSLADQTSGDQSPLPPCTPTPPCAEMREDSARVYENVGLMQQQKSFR
Chain of human Rho Associated Coiled-coil Containing Protein Kinase 1 (ROCK1), ROCK1 (gene 6093) (Q13464 whole entry, looked up): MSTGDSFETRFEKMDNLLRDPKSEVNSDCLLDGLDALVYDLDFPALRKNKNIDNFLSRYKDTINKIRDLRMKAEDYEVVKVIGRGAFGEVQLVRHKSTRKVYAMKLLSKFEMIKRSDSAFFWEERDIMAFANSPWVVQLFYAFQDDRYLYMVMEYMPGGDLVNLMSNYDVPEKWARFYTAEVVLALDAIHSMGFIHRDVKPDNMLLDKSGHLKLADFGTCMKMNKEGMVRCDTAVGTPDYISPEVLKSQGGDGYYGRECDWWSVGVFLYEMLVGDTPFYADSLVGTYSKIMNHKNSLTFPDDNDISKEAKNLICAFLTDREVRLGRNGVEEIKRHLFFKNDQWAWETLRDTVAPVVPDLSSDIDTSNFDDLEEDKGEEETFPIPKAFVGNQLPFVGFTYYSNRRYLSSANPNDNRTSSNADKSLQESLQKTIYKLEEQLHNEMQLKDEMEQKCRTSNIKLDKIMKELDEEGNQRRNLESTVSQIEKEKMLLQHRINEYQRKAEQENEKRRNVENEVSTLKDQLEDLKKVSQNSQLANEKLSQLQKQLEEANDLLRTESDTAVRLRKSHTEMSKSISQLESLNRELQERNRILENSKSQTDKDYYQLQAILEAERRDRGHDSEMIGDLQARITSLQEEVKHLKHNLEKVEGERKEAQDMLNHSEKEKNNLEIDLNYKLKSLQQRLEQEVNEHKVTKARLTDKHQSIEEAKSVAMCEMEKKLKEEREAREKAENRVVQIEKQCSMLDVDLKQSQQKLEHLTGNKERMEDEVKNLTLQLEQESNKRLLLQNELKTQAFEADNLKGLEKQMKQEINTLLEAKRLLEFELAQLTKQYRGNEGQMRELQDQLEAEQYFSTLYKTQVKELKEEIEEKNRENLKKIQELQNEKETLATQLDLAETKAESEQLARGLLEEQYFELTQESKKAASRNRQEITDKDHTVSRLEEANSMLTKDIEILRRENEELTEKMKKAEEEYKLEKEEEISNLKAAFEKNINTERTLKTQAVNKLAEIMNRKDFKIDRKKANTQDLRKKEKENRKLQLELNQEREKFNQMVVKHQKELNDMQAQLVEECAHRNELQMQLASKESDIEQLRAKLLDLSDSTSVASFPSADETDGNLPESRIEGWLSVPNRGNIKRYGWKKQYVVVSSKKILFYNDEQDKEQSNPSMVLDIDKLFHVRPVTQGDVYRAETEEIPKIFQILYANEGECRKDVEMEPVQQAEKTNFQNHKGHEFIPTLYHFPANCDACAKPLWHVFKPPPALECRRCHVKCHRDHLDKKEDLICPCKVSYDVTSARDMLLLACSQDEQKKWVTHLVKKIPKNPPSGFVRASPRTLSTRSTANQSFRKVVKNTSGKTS

Take `COc1ccc([N+](=O)[O-])cc1N`: the result in test [1] was inactive.
With `NC(=O)N1C(=O)C(C(=O)c2cc(Cl)cs2)c2cc(F)c(Cl)cc21` (centres undefined), the AC50 in [2] is 25 µM (active). For the same compound, the compound was called inactive in test [3].
Turning to `ClC1=C(Cl)C(Cl)(Cl)C(Cl)=C1Cl`, the outcome in [4], in test [5] and in [6] was inactive.
As for `O=c1c(-c2ccc(O)cc2)coc2cc(O)ccc12`, the call in test [5] and in test [7] was inactive.
Turning to `CCCOc1sc(C(=O)N2CCC(c3cc(CN)ccc3F)CC2)c(C)c1Br`, the compound was classed as inactive in test [2], in test [8] and in [3].
Consider `CC[C@H](C)[C@@H](C(=O)O)n1sc2ccccc2c1=O`, for which, in test [6], the compound was classed as inactive.
Regarding `N#C[C@@H]1CC(F)(F)CN1C(=O)CNC1CC2CCC(C1)N2c1ncccn1` (some centres undefined), the compound was called inactive in [9] and in test [6].
Take `CCCCCCCCCCCCCCCS(=O)(=O)Oc1ccccc1`: in [10], the result was inactive.
With `Nc1cccc2c(N)cccc12`, the compound was classed as inactive in test [11].
Turning to `NC(=O)N(O)[C@@H]1C=C[C@H](Oc2cccc(Oc3ccc(F)cc3)c2)C1`, in test [10], the AC50 was 23 µM (active). Also, the call in test [8] and in test [12] was inactive.
Regarding `CCCCCCCCCCCCc1ccccc1S(=O)(=O)O`, the AC50 is 30.2 µM (active) in test [8]; 15.5 µM (active) in [13]; 13.3 µM (active) in [4]; 11.3 µM (active) in test [5]; 21.1 µM (active) in [14]; 38.2 µM (active) in [7]. Also, the AC50 in test [6] is 19.8 µM (active); in test [12] it was 4.22 µM (active); in test [1], 13.4 µM (active); in test [15], 25 µM (active); in test [11], 25 µM (active); in test [16] it was 16.3 µM (active).
Take `Cc1cc(CCN2CCN(c3nsc4ccccc34)CC2)cc2c1NC(=O)CC2(C)C`: the outcome in [10] was inactive. In addition, the half-maximal activity concentration (AC50) in [17] was 25.6 µM (active); in test [18], 25 µM (active).

For the origin of these results see PubChem BioAssay (EPA / NIEHS).
